# Screening data: PubChem BioAssay, ICCB-Longwood Screening Facility, Harvard Medical School
# Sa growth inh – S. aureus growth inhibition at 42 and 30 °C, primary screen, LtaS inhibitor project, RN4220, two temperatures; OD600, 20 h, 42 °C; hits give low values; relative growth, % (test concentration not listed); 170,000 tested, 0.53% active;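 active = relative growth at most 50% at the other temperature and 20+ points below 30 °C, or under 10% at both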
# Sa helicase inh – inhibitors of S. aureus replicative helicase, primary screen, biochemical, fluorescence unwinding readout | 120,000 tested, 0.05% active | purified S. aureus helicase, fluorescence unwinding assay | replicative DNA helicase (DnaC/DnaB), Staphylococcus aureus | AID 485395, 2010 | inhibition, % (concentration not given with the values); in the data active = inhibition above about 25%, passing the limit was not always enough;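 also: 0% = mean of negative control wells and 100% = mean of positive control wells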
# * = called active by the depositor; . = not tested or not shown; ! = a repeat was not active. The full list was thinned out, with hits kept by preference.
SMILES,Sa growth inh,Sa helicase inh
S=C(Nc1ccc(Cl)c(Cl)c1)NC1CCCC1,1.3*,.
Cc1ccc2cccc(OC(=O)c3ccccc3F)c2n1,.,19
O=C1C=CC(=O)N1c1cccc2ccccc12,91,10
Clc1cc2c(c3ncccc13)OCN(CC1CCCO1)C2 (stereo unspecified),1.0*,-13
COC(=O)c1sccc1OC(=O)c1ccc(C(C)(C)C)cc1,106,.
CN(Cc1coc(-c2ccccc2)n1)Cc1coc(-c2ccccc2)n1,-1.3*,-23
O=C(Nc1ncc(Cc2ccccc2Cl)s1)c1ccco1,.,-8
Cc1ccc2oc(-c3ccccc3)cc(=O)c2c1,97,.
O=C(CCc1ccccc1)Nc1nnc(-c2ccccc2)o1,.,-15
CN1CCN(c2c(F)cc3c(=O)c(C(=O)O)cn4c3c2SCC4)CC1,-0.4*,.
COc1cccc(N=c2scc(-c3ccco3)n2CC2CCCO2)c1 (stereo unspecified),96,-2
CC(C)c1ccc(CNC(=O)c2ccc(=O)[nH]c2)cc1,104,-3
CO/N=C(\C(=O)NC1C(=O)N2C(C(=O)OCOC(=O)C(C)(C)C)=C(/C=C\c3scnc3C)CSC12)c1csc(N)n1 (stereo unspecified),5.1*,.
O=C(O)C1=C(CSc2nnnn2CS(=O)(=O)O)CS[C@@H]2C(NC(=O)[C@H](O)c3ccccc3)C(=O)N12 (stereo partly specified),-0.7*,.
COCC1=C(C(=O)OC(C)OC(=O)OC(C)C)N2C(=O)[C@@H](NC(=O)/C(=N/OC)c3csc(N)n3)[C@H]2SC1 (stereo partly specified),37,.
COc1cccc2c1CCN(Cc1cccc(C)c1)C2=O,5.1*,-2
CN(C1=CC(=O)c2ccccc2C1=O)c1ccccc1,.,-4
Cc1oc2c(c1C(=O)N1CCc3ccccc3C1)C(=O)c1ccccc1C2=O,6.5*,6
CCCSC(=S)c1c(C)[nH]n(-c2ccccc2)c1=O,0.2*,-7
O=C(CC(=O)c1c(F)cccc1F)c1ccccc1O,123,.
O=C(CCCc1c[nH]c2ccccc12)Nc1nnc(-c2ccc(Cl)cc2)o1,88,-5
COC(=O)c1c(C)[nH]c(C(=O)CN(C)CC(=O)Nc2c(C)cc(C)cc2C)c1C,117,30*
O=C1NN(c2ccccc2)C(=O)/C1=C/c1ccc(SC2CCCCC2)o1,92,22
CC1(C)CC(=O)C2=C(C1)N1C(=C(C#N)C2c2cccnc2)N=C(N)c2ccccc21 (stereo unspecified),125,3
CCCOc1ccc(C2c3c(-c4ccccc4O)n[nH]c3C(=O)N2Cc2ccncc2)cc1OCC (stereo unspecified),110,.
SMILES,Sa growth inh,Sa helicase inh
O=C(Cc1noc2ccccc12)NCCOC12CC3CC(CC(C3)C1)C2,104,-10
O=C(COC(=O)Cc1coc2ccc3ccccc3c12)Nc1nnc(-c2ccccc2)o1,0.1*,-9
CCOC(=O)c1cc(CC)sc1NC(=O)COc1ccccc1C,99,.
COc1ccc(C2=Nn3c([n+](C)c4ccccc43)SC2)cc1,1.4*,22
CCOC(=O)N1CCC(n2c(SCC(=O)Nc3ccc(OC)cc3OC)nc3ccsc3c2=O)CC1,99,.
CCc1nnsc1C(=O)Nc1cc(OC)ccc1OC,83,5
CCOC(=O)Oc1cc2oc(=O)sc2cc1Cl,4.9*,32
O=C(Nc1ccccc1)Nc1cccc2ccccc12,99,8
CC1(C)S[C@@H]2[C@H](NC(=O)[C@H](N)c3ccccc3)C(=O)N2[C@H]1C(=O)O,-0.9*!,.
CC(COc1ccc2c(c1)OCO2)NC(=O)Cn1nnc2ccccc2c1=O (stereo unspecified),99,-24
Cc1nc(-c2cccs2)cs1,76,17
Cc1onc(-c2ccccc2)c1C(=O)NC1CCCCC1NC(=O)c1c(-c2ccccc2)noc1C (stereo unspecified),100,-18
CO/N=C(/C(=O)NC1C(=O)N2C(C(=O)OC(C)OC(C)=O)=C(COC(N)=O)CSC12)c1ccco1 (stereo unspecified),26,.
Cc1cccc(Cc2c(C)nc3c(-c4ccccc4)c(C)[nH]n3c2=O)c1,15,.
COCc1cc(=O)n2[nH]cc(-c3ccc(Cl)cc3)c2n1,113,17
